Molecules are shown by their SMILES. About 83,000 compounds went through this panel and 20% of them were active in at least one assay; those are over-represented in the sample as a whole.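 Compound tested at a single concentration for 48 hours in 96-well plates; a percent growth value below 10 was scored as active.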 A number with no mark means an inactive call. Activity calls are given as the source filed them.

Experiment in all cases: NCI-60 one-dose screen, 48 h (100 = growth as untreated, 0 = no growth, -100 = all killed)
Conditions in all cases: 10 µM unless noted

Experiment [1] deals with NCI-H23 lung.
Experiment [2] concerns NCI-H226 lung.
Experiment [3] deals with NCI-H322M lung.
The test system of experiment [4] is HOP-62 NSCLC.
The subject of experiment [5] is NCI-H460 lung.
For experiment [6], the system named is HOP-92 NSCLC.
Experiment [7] relates to NCI-H522 lung.
Experiment [8] concerns A549/ATCC NSCLC.
For experiment [9], the system named is 786-0 renal.
Experiment [10] has as its system COLO 205 colon.

Regarding `FC(F)(F)c1cc(Nc2ccc3cc(OCCCN4CCOCC4)ccc3n2)ccc1Cl`, the growth in experiment [1] is 36%; in [2], 68.2%; in experiment [3], 66.4%; in [4] it was 12.3%; in [5] it was 6.76% (active); in experiment [6], 26.1%. The growth in experiment [7] is -22.1% (active); in experiment [8], 28.3%; in [9] it was -64.5% (active); in [10] it was -69.3% (active).

In the case of `Nc1n[nH]c(-c2cc(Cl)ccc2O)c1-c1ccccc1`, the growth in [1] was 71.4%; in [2] it was 70.5%; in experiment [3] it was 82.9%; in experiment [4] it was 83.6%; in experiment [5] it was 102%; in experiment [6] it was 73.1%. Also, the growth is 81.8% in [7], 82.3% in [8], 92.7% in experiment [9] and 101% in experiment [10].

Take `O=C(Nc1cccc(Oc2nnc(Cl)c3ccccc23)c1)Nc1ccc(Cl)c(C(F)(F)F)c1`: the growth was -52.4% (active) in experiment [1]; -28.2% (active) in experiment [2]; -5.16% (active) in experiment [3]; -81.6% (active) in [4]; -77.4% (active) in experiment [5]; -38.4% (active) in experiment [6]. Moreover, the growth is -67.5% (active) in [7], -21.9% (active) in experiment [8], -42.8% (active) in experiment [9] and -69.3% (active) in experiment [10].

Turning to `COc1ccc2c(c1)C(=O)/C(=C/c1ccc(OCC(=O)Nc3nccs3)cc1)O2`, the growth in experiment [1] was 2.06% (active); in [2], 94.1%; in experiment [3] it was 127%; in [4] it was 106%; in experiment [5], 90.2%; in [6], -78.8% (active). Moreover, the growth was -61% (active) in [7], 84.9% in [8], -12.6% (active) in experiment [9] and 54.9% in experiment [10].

As for `C=C1C(=O)O[C@H]2[C@H]1CC/C(CNC(=O)/C=C/c1ccc(Cl)cc1Cl)=C\CC[C@@]1(C)O[C@@H]21`, the growth in experiment [1] is -61.2% (active); in experiment [2], 64.2%; in [3], 73.9%; in [4] it was 17.2%; in experiment [5] it was 2.98% (active); in experiment [6], -50.8% (active). Further, the growth is -84.2% (active) in experiment [7], 20.9% in experiment [8], -77.1% (active) in experiment [9] and -65.5% (active) in experiment [10].

With `N/C(=N/N=C/c1ccccc1)N/N=C\c1ccccc1`, the growth is 66.6% in experiment [1]; 81% in [2]; 85.2% in experiment [3]; 76.5% in [4]; 39.8% in [5]; 57.1% in [6]. Besides, the growth in experiment [7] is 56.8%; in [8] it was 59%; in [9], 56.2%; in experiment [10], 67.7%.

Take `CCCCn1c(=O)c2c(nc(NCCc3ccc(O)c(O)c3)n2CCC)n(CCCC)c1=O`: the growth in [1] is 87.1%; in experiment [2], 87.7%; in [3], 94.2%; in [4], 96.8%; in experiment [5] it was 92.9%; in experiment [6], 69.8%. Besides, the growth in experiment [7] is -0.778% (active); in experiment [8] it was 76.9%; in [9], 81.3%; in experiment [10], 70.3%.

On to `Cc1cc(/C=C\c2ccc3ccccc3[n+]2C)c(O)c2ncccc12`, for which the growth was -4.98% (active) in experiment [1]; -35.5% (active) in experiment [2]; 8.71% (active) in [3]; 20.3% in experiment [4]; 4.5% (active) in experiment [5]; 19.4% in experiment [6]. In addition, the growth was 32.1% in experiment [7], 12% in [8], 9.72% (active) in experiment [9] and 9.56% (active) in experiment [10].

With `COc1cccc(-c2nn(-c3ccccc3)cc2-c2ccnc(NCCNC(=O)c3ccccc3)c2)c1`, the growth in [1] is 61.4%; in [2] it was 70.4%; in experiment [3], 109%; in [4] it was 60.7%; in experiment [5] it was 63.7%; in experiment [6] it was 52.8%. Moreover, the growth in experiment [7] is 56.7%; in [8] it was 41.8%; in [9], 54.4%; in [10], 62.6%.

Regarding `COc1ccc(C2c3ccc4ccccc4c3Oc3nc(C)[nH]c(=O)c32)cc1` (stereo not given), the growth in experiment [1] was 92%; in [2], 92.4%; in experiment [3] it was 101%; in experiment [4], 89%; in experiment [5], 99.4%; in [6], 91%. Further, the growth is 77% in experiment [7], 109% in experiment [8], 107% in [9] and 110% in [10].

Regarding `COc1cccc(-c2nn(-c3ccccc3)cc2-c2ccnc(NCCCNC(=O)c3ccccc3)c2)c1`, the growth is 51.3% in [1]; 61.4% in experiment [2]; 95.2% in experiment [3]; 53.6% in [4]; 51.7% in [5]; 41.5% in experiment [6]. Further, the growth in [7] is 38.3%; in [8], 30.7%; in experiment [9] it was 40.2%; in experiment [10] it was 35.2%.

Consider `Cc1c(C(=O)NC(Cc2ccccc2)C(O)C(=O)NCc2ccc(F)cc2)[nH]c2ccccc2c1=O` (stereo not given), for which the growth is 99.8% in experiment [1]; 105% in experiment [2]; 101% in experiment [3]; 99.2% in experiment [4]; 104% in experiment [5]; 108% in experiment [6]. The growth was 93.5% in experiment [7], 101% in [8], 104% in experiment [9] and 111% in [10].

Turning to `COc1nc2c(c(=O)n1C)CN(c1ccccc1)C(=O)CN2C`, the growth is 56.9% [100 µM] in experiment [1]; 52.3% [100 µM] in experiment [2]; 62.1% [100 µM] in experiment [3]; 63.6% [100 µM] in experiment [4]; 59.4% [100 µM] in experiment [5]; 56.9% [100 µM] in experiment [6]. Further, the growth was 67% [100 µM] in [7], 55.7% [100 µM] in experiment [8], 55.2% [100 µM] in [9] and 68.8% [100 µM] in experiment [10].

For `COc1cc(C2CC(=O)Nc3c2c(C)nn3-c2nc3ccccc3[nH]2)cc2c1OCC(=O)N2` (stereo not given), the growth in experiment [1] is 74.6%; in [2], 76.2%; in experiment [3] it was 94%; in experiment [4], 80.8%; in experiment [5] it was 67.1%; in experiment [6] it was 56.9%. The growth is 71.4% in experiment [7], 66.8% in experiment [8], 58.5% in experiment [9] and 79.2% in [10].

(Values after PubChem BioAssay (NCI).)
